Experimental data reported in PubChem BioAssay (NCATS).
Records with an inconclusive call do not appear. Activity calls are given as the source filed them. Calls come from the whole dose curve; as a rule, active = well fitted curve in the direction sought with a large enough effect; inconclusive = small, poorly fitted or top-dose-only effect, or another doubt; inactive = no such curve, though single readings can be large; an effect the other way counts as inactive or inconclusive.

Experiments:
[1] = molecular target: Glutathione peroxidase 1 (Homo sapiens) (UniProt P07203); test: Primary qHTS Assay for Inhibitors of Recombinant Selenoprotein Glutathione Peroxidase 1 (GPX1) (AID 1845191); note: nearly all actives have a fitted effect of over 65% in size; for activity, negative = inhibition: % is set by controls: 0 for no effect and ±100 for the full control effect
Chain of Glutathione peroxidase 1 (Homo sapiens) (P07203 whole entry, looked up): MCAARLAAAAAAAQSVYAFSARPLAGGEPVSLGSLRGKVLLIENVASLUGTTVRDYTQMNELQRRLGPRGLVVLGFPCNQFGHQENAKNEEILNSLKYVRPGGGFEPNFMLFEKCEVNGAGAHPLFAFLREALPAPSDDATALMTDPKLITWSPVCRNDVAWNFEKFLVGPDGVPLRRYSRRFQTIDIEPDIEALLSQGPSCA
In short: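 GR-coupled assay: compounds preincubated 30 min at room temperature with GPX1, then reaction started with CHP; final 10 nM GPX1, 1 mM GSH, 0.5 mM CHP, 0.5 mM NADPH, 100 nM GR, 0.01% BSA, pH 7.5 Tris buffer. NADPH fluorescence (340/450 nm) read at 0 and 15 min.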

[2] = molecular target: Phospholipid hydroperoxide glutathione peroxidase GPX4 (Homo sapiens) (UniProt P36969); test: Primary qHTS Assay for Inhibitors of Recombinant Selenoprotein Glutathione Peroxidase 4 (GPX4) (AID 1845192); note: nearly all actives have a fitted effect of over 65% in size; for activity change, negative = inhibition: series mostly up to about 50 µM; % is set by controls: 0 for no effect and ±100 for the full control effect
Chain of Phospholipid hydroperoxide glutathione peroxidase GPX4 (Homo sapiens) (P36969 whole entry, looked up): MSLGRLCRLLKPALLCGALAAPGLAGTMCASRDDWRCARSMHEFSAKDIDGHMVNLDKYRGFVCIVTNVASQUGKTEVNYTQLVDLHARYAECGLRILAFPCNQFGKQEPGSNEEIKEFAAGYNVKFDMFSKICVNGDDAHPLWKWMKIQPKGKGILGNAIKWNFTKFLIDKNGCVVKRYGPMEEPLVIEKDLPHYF
In short: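 GR-coupled assay: recombinant GPX4 preincubated 30 min with compound at room temperature; final 200 nM GPX4, 1 mM GSH, 0.5 mM cumene hydroperoxide, 0.5 mM NADPH, 100 nM GR, 0.01% BSA, pH 7.5 Tris. NADPH fluorescence (340/450 nm) read at 0 and 15 min.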

[3] = molecular target: Luciferin 4-monooxygenase (Photinus pyralis) (UniProt P08659); test: Primary firefly luciferase (FLuc) qHTS assay for identification of artifact compounds. (AID 1845220); note: nearly all actives have a fitted effect of over 60% in size; note: potency is the fitted concentration of half-maximal effect;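 for activity change, negative = inhibition: series mostly up to about 54 µM; plate controls were DMSO vehicle for no effect and no enzyme for full effect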
In short: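 Titrated compounds were incubated 15 min at RT, protected from light, with luciferin and ATP at 10 uM; reaction started with 10 nM FLuc, luminescence imaged at 5 min, and concentration-response fitted by Hill equation.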

[4] = Primary fluorescence-based thiol-reactive (MSTI) qHTS assay for identification of artifact compounds. (AID 1845221); note: nearly all actives have a fitted effect of over 65% in size; note: potency is the fitted concentration of half-maximal effect;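 for activity change, negative = thiol reactive: series mostly up to about 54 µM; thiol-reactive compounds lower the probe fluorescence signal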
In short: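 MSTI probe at 4 uM final in 2% DMSO/PBS pH 7.4; compounds, 1 h at room temperature in dark. Fluorescence Ex/Em 525/598 nm, normalised to Acetyl-MSTI and MSTI, fitted to 4-parameter Hill.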

[5] = tested on: Nanoluciferase (engineered Oplophorus gracilirostris luciferase); test: Primary Nanoluciferase (NLuc) qHTS assay for identification of artifact compounds. (AID 1845222);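 note: NLuc secreted into diluted conditioned medium of S16 cells; series mostly up to about 54 µM; 0% = DMSO and -100% = no enzyme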
In short: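 qHTS format, against NLuc in S16 cell-conditioned medium. Nano-Glo substrate 1:100 was added after 15 min at room temperature. Luminescence was taken after a further 5 min.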

[6] = Primary redox qHTS assay for identification of artifact compounds. (AID 1845223);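 note: 0% = DMSO and 100% = reference compound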
In short: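 Amplex Red (25 uM) and HRP (250 mU/mL) in HBSS, with compounds for 15 min, then 250 uM DTT for 30 min, room temperature, dark. Fluorescence 525/598 nm read; normalized to DMSO and 10 uM DA3003; Hill fit.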

O=C(O)C(O[C@@H]1O[C@H](CO[C@@H]2O[C@H](CO)[C@@H](O)[C@H](O)[C@H]2O)[C@@H](O)[C@H](O)[C@H]1O)c1ccccc1 (some centres not stated)
inactive: Potency [1] | Potency [2] | Potency [3] | Potency [4] | Potency [5] | Potency [6]

CCC(O)(C(=O)OCc1ccccc1NC(=O)CCC(=O)O)C(C)O (configuration not stated)
inactive: Potency [1] | Potency [2] | Potency [3] | Potency [4] | Potency [5] | Potency [6]

C=C(C)C1CCC(C)C12CC(O)C1(C)OC1C2OC(=O)C(N)CCC(=O)O (configuration not stated)
inactive: Potency [1] | Potency [2] | Potency [3] | Potency [4] | Potency [5] | Potency [6]

CC(C)C[C@H](CC(=O)NO)C(=O)N[C@H](C(=O)N[C@@H](C)C(=O)NCCN)C(C)(C)C
inactive: activity, negative = inhibition [1] -2.8% [at 9.52 µM] | activity change, negative = inhibition [2] -8.26% [at 9.73 µM] | activity change, negative = inhibition [3] -1.85% [at 11.6 µM] | activity change, negative = thiol reactive [4] 1.54% [at 11.5 µM] | activity, negative = inhibition [5] 2.44% [at 11.6 µM] | redox activity (% of DA3003) [6] 0.177% [at 11.5 µM]

CC(C)(C)Nc1nc2cc(Cl)c(Cl)cc2nc1S(C)(=O)=O
inactive: Potency [1] | Potency [2] | Potency [3] | Potency [4] | Potency [5] | Potency [6]

COc1cc(C(=O)OC[C@@]2(O)CO[C@@H](O[C@H]3[C@H](Oc4ccc(C(=O)O)cc4OC)O[C@H](CO)[C@@H](O)[C@@H]3O)[C@@H]2O)ccc1O
inactive: Potency [1] | Potency [2] | Potency [3] | Potency [4] | Potency [5] | Potency [6]

CC(=O)NC[C@H]1CN(c2ccc(N3CCN(C(=O)CO)CC3)c(F)c2)C(=O)O1
inactive: Potency [1] | Potency [2] | Potency [3] | Potency [4] | Potency [5] | Potency [6]

CC(=O)O[C@@H]1c2c3c(cc(O)c2C(=O)O[C@@H]1C)O[C@@]1(C)[C@@H](O)C[C@H]2C(C)(C)C(=O)C=C[C@]2(C)[C@@H]1C3
inactive: Potency [1] | Potency [2] | Potency [3] | Potency [4] | Potency [5] | Potency [6]

COc1cc(OC)cc(C(=O)Nc2ccc(Cl)c(-c3nc4ccc(N(C)C)cc4[nH]3)c2)c1
inactive: Potency [1] | Potency [2] | Potency [5] | Potency [6]
active: Potency [3] 8.49 µM | Potency [4] 3.77 µM

c1ccc(-c2ncc(CN3CCN(c4ncccn4)CC3)[nH]2)cc1
inactive: Potency [1] | Potency [2] | Potency [3] | Potency [4] | Potency [5] | Potency [6]

NCc1ccc(Nc2ncc(F)c(Nc3ccccc3)n2)cc1
inactive: Potency [1] | Potency [2] | Potency [3] | Potency [4] | Potency [5] | Potency [6]

C[C@H](Oc1ccc(S(C)(=O)=O)cc1C(=O)N1CCN(c2ncc(C(F)(F)F)cc2F)CC1)C(F)(F)F
inactive: Potency [1] | Potency [2] | Potency [3] | Potency [4] | Potency [5] | Potency [6]

CC1OC(OC2C(CO)OC(OCC3OC(OC(=O)C45CCC(C)(C)CC4C4=CCC6C7(C)CCC(OC8OC(CO)C(O)C(OC9OC(CO)C(O)C(O)C9O)C8O)C(C)(C)C7CCC6(C)C4(C)CC5)C(O)C(O)C3O)C(O)C2O)C(O)C(O)C1OC1OC(CO)C(O)C(O)C1O (configuration not stated)
inactive: activity, negative = inhibition [1] -12.6% [at 9.52 µM] | activity change, negative = inhibition [2] -8.53% [at 9.73 µM] | activity change, negative = inhibition [3] -3.46% [at 11.6 µM] | activity change, negative = thiol reactive [4] 208% [at 11.5 µM] | activity, negative = inhibition [5] 1.03% [at 11.6 µM] | redox activity (% of DA3003) [6] 10.1% [at 11.5 µM]

C=CC(=O)N1CCN(C(=O)CNc2cc(I)c(Cl)cc2O)CC1
inactive: Potency [1] | Potency [2] | Potency [3] | Potency [5] | Potency [6]
active: Potency [4] 8.44 µM

Cc1cc(Nc2cc(N3CCN(C)CC3)nc(/C=C/c3ccccc3)n2)n[nH]1
inactive: Potency [1] | Potency [2] | Potency [3] | Potency [4] | Potency [5] | Potency [6]

Cc1c(NC(=O)c2cc(C(N)=O)nc3cc(F)ccc23)c(C(F)(F)F)nn1Cc1ccc(C#N)cc1
inactive: Potency [1] | Potency [2] | Potency [3] | Potency [4] | Potency [5] | Potency [6]

NC(=O)[C@H](O[C@@H]1O[C@H](CO)[C@@H](O)[C@H](O)[C@H]1O)c1ccccc1
inactive: Potency [1] | Potency [2] | Potency [3] | Potency [5] | Potency [6]
active: Potency [4] 16.5 µM

CC1CCC2(C(=O)O)CCC3(C)C(=CCC4C5(C)CCC(O)C(C)(CO)C5CCC43C)C2C1(C)O (configuration not stated)
inactive: Potency [1] | Potency [2] | Potency [3] | Potency [4] | Potency [5] | Potency [6]

Cc1csc(NC(=O)c2ccc(COc3cccc(Cl)c3)o2)n1
inactive: Potency [1] | Potency [2] | Potency [3] | Potency [4] | Potency [5] | Potency [6]

COC1CC(O[C@H]2CC[C@@]3(C)C(CCC4C3[C@H](OC(C)=O)[C@@H](OC(=O)/C=C/c3ccccc3)[C@]3(C)C(C(C)=O)CC[C@]43O)C2)OC(C)C1OC1CC(OC)C(OC2CC(OC)C(OC3OC(C)C(OC4OC(CO)C(O)C(O)C4O)C(OC)C3O)C(C)O2)C(C)O1 (some centres not stated)
inactive: outcome [1] inactive [at 9.52 µM] | activity change, negative = inhibition [2] -9.21% [at 9.73 µM] | outcome [3] inactive [at 11.6 µM] | activity change, negative = thiol reactive [4] 2.39% [at 11.5 µM] | activity, negative = inhibition [5] -1.88% [at 11.6 µM] | redox activity (% of DA3003) [6] -6.18% [at 11.5 µM]

CN(C)C(=O)NC1CCC(CCN2CCN(c3cccc(Cl)c3Cl)CC2)CC1 (configuration not stated)
inactive: Potency [1] | Potency [2] | activity change, negative = inhibition [3] 2.95% [at 11.6 µM] | activity change, negative = thiol reactive [4] 20.5% [at 11.5 µM] | activity, negative = inhibition [5] -1.17% [at 11.6 µM] | redox activity (% of DA3003) [6] -4.67% [at 11.5 µM]

CC1=C(CCC(C)CC(=O)O)[C@@]2(C)CCCC(C)(C)C2CC1=O (some centres not stated)
inactive: Potency [1] | Potency [2] | Potency [3] | Potency [4] | Potency [5] | Potency [6]
